Data taken from PubChem BioAssay AID1259418 (Broad Institute, 2018).
The campaign covered roughly 3,400 compounds. About 840 (25%) were called active. Another 11% or so got no clear call; they are omitted. These entries were drawn from the full list. Entries with a potency or affinity are not part of this list. A number with no mark means an inactive call.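 How the source made its calls: active means fitted half-maximal concentration of signal decrease at or below twice the sample's top tested concentration; inconclusive means flat curve between -70 and -30 percent, or poor fit; inactive means flat within 30 percent, signal rise, or potency above limit.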

Assay: inhibitors of Toxoplasma growth in IFN-γ-primed HeLa – cell-based, ME49Luc, luciferase, 72 h, dose response (AID 1259418)
Conditions: T. gondii ME49Luc in IFN-y HeLa, active compounds read low, -100% = high-dose IFN-γ control wells; at 19.5 µM unless noted
`Clc1ccc(-c2nc(N3CCCc4ccccc43)c3ccccc3n2)cc1` gave a max activity of 10.7% [at 0.35 µM]. In the case of `Cc1nc(-c2cc(S(=O)(=O)N3CCCCC3C)c(C)s2)sc1C` (stereo not drawn), the max activity is reported as -14.7% [at 5 µM]. `Cc1nc(-c2ccc(F)cc2)sc1-c1ccc(SCc2cccc(C(F)(F)F)c2)nn1` showed a max activity of -7.18% [at 0.16 µM]. For `Cc1cccc(-c2nc(Cn3nnc(-c4nc(-c5ccc(Cl)c(F)c5)no4)c3C)c(C)o2)c1`, the max activity was 6.89%. Compound `COc1ccc2c(c1)NC1(CCN(C(=O)Cc3cccs3)CC1)c1cccn1-2` has a max activity of -16.4% [at 10 µM]. With `COc1cccc(-c2nc3c(s2)CN(S(=O)(=O)c2ccc(Cl)cc2)CC3)c1` the max activity was -9.55% [at 0.16 µM]. `Cc1ccc(C)c(-c2coc(-c3ccc(NC(=O)c4sccc4C)cc3)n2)c1` gave a max activity of 16.8% [at 10 µM]. Work on `Cc1nc(CCNC(=O)[C@H]2CCCN2C(=O)c2ccccc2Cl)cs1` yielded a max activity of 13.6% [at 0.35 µM]. For `Cc1oc(-c2cccc(Cl)c2)nc1Cn1nnc(-c2nc(-c3ccc(F)cc3)no2)c1C`, the max activity was -12.5% [at 0.16 µM]. With `CCOc1ccc(-c2nc(CN3CCN(C(=O)Nc4ccc(CC)cc4)CC3)c(C)o2)cc1` the max activity was 8.87% [at 1.35 µM]. Compound `CCOc1ccc(-c2nc(CN3CCN(C(=O)Nc4ccc(C)cc4)CC3)c(C)o2)cc1` has a max activity of -22.9%. Compound `CCOc1ccc(NC(=O)N2CCN(Cc3nc(-c4ccc(C)cc4)oc3C)CC2)cc1` has a max activity of 18.7% [at 2.6 µM]. Work on `CCOc1ccc(NC(=O)N2CCN(Cc3nc(-c4ccc(OCC)cc4)oc3C)CC2)cc1` yielded a max activity of 8.47% [at 5 µM]. Work on `CCOc1ccc(-c2nc(CN3CCN(C(=O)Nc4cc(C)cc(C)c4)CC3)c(C)o2)cc1` yielded a max activity of -7.26% [at 0.16 µM]. `COc1ccc(OC)c(NC(=O)N2CCN(Cc3nc(-c4cccc(Cl)c4)oc3C)CC2)c1` gave a max activity of 24.8% [at 5 µM]. Work on `CCOc1ccc(-c2nc(CN3CCN(C(=O)Nc4ccccc4OCC)CC3)c(C)o2)cc1` yielded a max activity of 16%. For `CCOc1ccc(-c2nc(CN3CCN(C(=O)Nc4ccccc4CC)CC3)c(C)o2)cc1`, the max activity was 11.7% [at 2.6 µM]. `Cc1ccc(NC(=O)COc2nc(C)nc3ccccc23)c(Br)c1` showed a max activity of 23.6%. Work on `COC(=O)c1cc(Cl)ccc1NC(=O)COc1nc(C)nc2ccccc12` yielded a max activity of 15.7% [at 0.16 µM]. `Cc1[nH]c2ccccc2c1C(=O)C(=O)NC1CC(=O)N(c2ccccc2)C1` (stereo not drawn) gave a max activity of 12.7% [at 2.6 µM]. In the case of `Cc1nc(CCNC(=O)C2CCN(S(=O)(=O)c3cnn(C(F)F)c3C)CC2)cs1`, the max activity is reported as 8.74% [at 0.68 µM]. Compound `Cc1ccoc1C(=O)N1CC[C@H]2CO[C@@H](CN3CCN(C)CC3)[C@@H]2C1` has a max activity of 14.9%. Work on `COc1cc(OC)c(NC(=O)COc2nc(C)nc3ccccc23)cc1Cl` yielded a max activity of 39.9%. `CCc1nc(OCC(=O)Nc2ccccc2OC)c2ccccc2n1` gave a max activity of 14.6% [at 0.35 µM]. Work on `CSc1cccc(NC(=O)COc2nc(C)nc3ccccc23)c1` yielded a max activity of 16.7% [at 5 µM]. With `CCOc1ccc(-c2nc(CN3CCN(C(=O)Nc4ccccc4Cl)CC3)c(C)o2)cc1` the max activity was 227%. Compound `Cc1ccc(-c2nc(CN3CCN(C(=O)Nc4ccc(C)cc4Cl)CC3)c(C)o2)cc1` has a max activity of 13.8% [at 2.6 µM]. Compound `CCOc1ccc(-c2nc(CN3CCN(C(=O)Nc4cccc(C)c4)CC3)c(C)o2)cc1` has a max activity of 6.07%. `CCOc1ccc(-c2nc(CN3CCN(C(=O)Nc4ccc(C)c(Cl)c4)CC3)c(C)o2)cc1` showed a max activity of 18% [at 0.16 µM]. Compound `Cc1ccc(C(=O)Nc2c(C(=O)N3CCN(c4ncccn4)CC3)[nH]c3ccccc23)cc1` has a max activity of 15.6% [at 0.68 µM]. For `COc1cccc(CNC(=O)COc2nc(C)nc3ccccc23)c1OC`, the max activity was 25.6%. Compound `COc1ccc(-c2nc(Nc3cc(C)cc(C)c3)c3ccccc3n2)cc1` has a max activity of -19.1% [at 0.35 µM]. In the case of `Brc1ccc(Nc2c3ccccc3nc3ccccc23)cc1`, the max activity is reported as 36.4% [at 5 µM]. With `CN1CCN(C(=O)c2nn(C)c3c2CCN(S(C)(=O)=O)C3)CC1` the max activity was 18.7% [at 10 µM]. `O=C(Cc1ccccn1)N1CC(=O)N2[C@H](C1)[C@@H](c1ccc(C#CCC3CCCC3)cc1)[C@@H]2CO` gave a max activity of 6.79% [at 0.3 µM]. `Cc1ccc(-c2coc(-c3ccc(NC(=O)NCc4cccc(F)c4)cc3)n2)c(C)c1` gave a max activity of 17.3%. Work on `Cc1ccc(C)c(-c2coc(-c3ccc(NC(=O)Nc4ccccc4F)cc3)n2)c1` yielded a max activity of -23.6% [at 0.16 µM]. `Cc1ccc(-c2coc(-c3ccc(NS(=O)(=O)c4cccc(Cl)c4)cc3)n2)cc1C` showed a max activity of -24.2% [at 0.35 µM]. For `CCc1c(C)sc2c1CCN(Cc1nc(-c3cccc(C)c3)oc1C)C2c1ccccc1` (stereo not drawn), the max activity was 5.74% [at 10 µM]. With `COc1ccc(CCNC(=O)CC2Nc3c4ccccc4nc(=S)n3C2=O)cc1OC` (stereo not drawn) the max activity was 17% [at 0.16 µM]. Work on `CCc1ccc2c(c1)cc(S(=O)(=O)c1ccccc1)c(=O)n2CC(=O)NCc1ccc(F)cc1` yielded a max activity of 15.5%. In the case of `Cc1ccc(C(=O)Nc2ccc(-c3nc(-c4ccc(C)cc4)co3)cc2)cc1`, the max activity is reported as 113% [at 10 µM]. For `O=C(CCn1nnc2cc(-c3noc(-c4cccc5[nH]ccc45)n3)ccc21)N1CCCC1`, the max activity was 43%. Work on `COc1ccc(CNS(=O)(=O)c2cc3c4c(c2)CCC(=O)N4CCC3)cc1` yielded a max activity of -13.1% [at 10 µM]. `O=C1CCc2cc(S(=O)(=O)Nc3ccc4c(c3)OCCO4)cc3c2N1CCC3` gave a max activity of -30% [at 0.16 µM]. With `Cc1cccc(C)c1NS(=O)(=O)c1cc2c3c(c1)CCC(=O)N3CCC2` the max activity was -22%. `Cc1ccc(NS(=O)(=O)c2cc3c4c(c2)CCC(=O)N4CCC3)c(C)c1` showed a max activity of 4.48% [at 2.6 µM]. `Cc1cc(C)c(NS(=O)(=O)c2cc3c4c(c2)CCC(=O)N4CCC3)c(C)c1` gave a max activity of 8.39%. In the case of `O=C1CCc2cc(S(=O)(=O)NCc3ccc4c(c3)OCO4)cc3c2N1CCC3`, the max activity is reported as -19.9% [at 2.6 µM]. For `Cc1ccc(NS(=O)(=O)c2cc3c4c(c2)CCC(=O)N4CCC3)cc1C`, the max activity was -11.9%. In the case of `CCOc1cccc(-c2noc(-c3nnn(Cc4nc(-c5ccccc5)oc4C)c3C)n2)c1`, the max activity is reported as 8.01%. `COc1ccc(-c2nc3c(s2)CN(S(=O)(=O)c2cccc(Cl)c2)CC3)cc1` gave a max activity of -9.33% [at 2.6 µM]. Compound `COc1ccc(-c2nc(Cn3nnc(-c4nc(-c5ccccc5Cl)no4)c3C)c(C)o2)cc1` has a max activity of -7.3% [at 1.35 µM]. With `CCCCc1ccc(Nc2ncnc3c2cnn3-c2ccccc2)cc1` the max activity was -7.99% [at 0.68 µM]. Work on `COc1ccc(NC(=O)CN2CCC3(CC2)N=C(c2ccc(F)cc2)C(=O)N3)cc1Cl` yielded a max activity of -24% [at 0.16 µM]. `CCc1nc(OCC(=O)Nc2ccccc2CC)c2ccccc2n1` gave a max activity of 28.5%. With `O=C(CC1CCCC1)Nc1ccc2c(c1)CCC(=O)N2` the max activity was 12.2%. For `Cc1oc(-c2cccc(Cl)c2)nc1Cn1nnc(-c2nc(-c3ccccn3)no2)c1C`, the max activity was -10.2% [at 5 µM]. With `COc1ccccc1-c1ccc(C2[C@@H]3CN(C(=O)c4ccncc4)C[C@H]2N3)cc1` (stereo partly drawn) the max activity was 32.2%. `COc1ccc(C(=O)N2CCC3(CC2)Nc2cc(F)ccc2-n2cccc23)cc1` gave a max activity of -22% [at 0.16 µM]. Work on `COc1ccc(-c2ccc(C3[C@@H]4CN(C(=O)c5cnccn5)C[C@H]3N4)cc2)cc1` (stereo partly drawn) yielded a max activity of 10.5% [at 10 µM]. With `CCOC(=O)CSc1nc(NCc2ccc(OC)cc2)c2ccccc2n1` the max activity was 20.1% [at 10 µM]. `Cc1ccc2c(c1C)-n1cccc1C1(CCN(C(=O)Cc3ccc(F)cc3)CC1)N2` gave a max activity of 11.4% [at 0.68 µM]. `O=C(Nc1cncc(-c2nc3ccccc3o2)c1)c1cccc(Cl)c1` showed a max activity of 14.2% [at 0.16 µM]. Work on `COc1ccc(S(=O)(=O)N2CCCCN3[C@H](C2)[C@@H](c2ccc(C#CCC(C)C)cc2)[C@@H]3CO)cc1` yielded a max activity of 177% [at 10 µM]. In the case of `Cc1cccc(NC(=O)N2CCc3nc(-c4ccccc4)sc3C2)c1`, the max activity is reported as -11.3% [at 0.35 µM]. Work on `CCOc1ccc(CC(=O)Nc2ccc(-c3nc(-c4ccccc4)co3)cc2)cc1OCC` yielded a max activity of 30.5% [at 10 µM]. `Cc1ccc(NC(=O)CN2CCC3(CC2)N=C(c2ccc(F)cc2)C(=O)N3)cc1C` showed a max activity of -13.8% [at 1.35 µM]. In the case of `COc1ccccc1-c1nc(Cn2nnc(-c3nc(-c4ccc(C(F)(F)F)cc4)no3)c2C)c(C)o1`, the max activity is reported as 8.9%. Compound `COc1cccc(NC(=O)Nc2ccc(-c3nc(-c4ccccc4)co3)cc2)c1` has a max activity of 66.2%. `C=CCO[C@@H]1CCN(c2cc(OC)ncn2)[C@H]1Cc1cnn(C)c1` showed a max activity of 25.2%. With `CC=Cc1ccc2n(c1=O)C[C@H]1[C@H](CO)[C@@H](C(=O)Nc3ccc(-c4ccccc4)cc3)[C@@H]2N1C(=O)CC` (mixture of isomers) the max activity was 25.5%. Work on `Clc1ccc(CSc2nc(NCc3ccccc3)c3ccccc3n2)cc1` yielded a max activity of 30.6% [at 2.6 µM]. In the case of `Clc1ccc(CSc2nc(NCCc3ccccc3)c3ccccc3n2)cc1`, the max activity is reported as 29.6% [at 2.6 µM]. For `COc1ccc(CNc2nc(SCc3ccccc3Cl)nc3ccccc23)cc1`, the max activity was 17.2%. With `COc1ccc(CCNc2nc(SCc3cccc(F)c3)nc3ccccc23)cc1OC` the max activity was 12% [at 5 µM]. For `Clc1ccc(CNc2nc(SCc3ccc(Cl)cc3)nc3ccccc23)cc1`, the max activity was 7.58% [at 2.6 µM]. In the case of `Clc1cccc(CSc2nc(NCCc3ccccc3)c3ccccc3n2)c1`, the max activity is reported as -7.56% [at 0.16 µM].
